Several values for one entry are separate records, joined by “and”; a condition that tells them apart may be missing. Equal values may be shown once. About 83,000 compounds went through this panel and 20% of them were active in at least one assay; those are over-represented in the sample as a whole.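 Single-dose data. Exposure time 48 hours. Values below 10 considered active.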 Unmarked numbers belong to inactive results. Activity calls are given as the source filed them.

13 compounds from PubChem BioAssay (NCI) can be followed below.

Experiment in all cases: NCI-60 one-dose screen, 48 h (100 = growth as untreated, 0 = no growth, -100 = all killed)
Details in all cases: 10 µM unless noted

For experiment [1], the system named is HCT-15 colon.
Experiment [2] deals with HT29 colon.
Experiment [3] concerns SNB-75 CNS.
Experiment [4] concerns SNB-19 CNS.
In experiment [5] the test system is U251 CNS.
Experiment [6] deals with PC-3 prostate.
For experiment [7], the system named is SK-MEL-5 melanoma.
In experiment [8] the test system is UACC-62 melanoma.
The test system of experiment [9] is LOX IMVI melanoma.
Experiment [10] has as its system SK-MEL-28 melanoma.
Experiment [11] has as its system SK-MEL-2 melanoma.
The subject of experiment [12] is EKVX NSCLC.
For experiment [13], the system named is SN12C renal.
Experiment [14] concerns UO-31 renal.
The subject of experiment [15] is TK-10 renal.
Experiment [16] concerns ACHN renal.
Experiment [17] relates to CAKI-1 renal.
For experiment [18], the system named is A498 renal.
Experiment [19] relates to CCRF-CEM leukemia.
In experiment [20] the test system is MOLT-4 leukemia.

Turning to `CONC1=Nc2cc(NC(N)=NCc3ccccc3)c(N(C)C3CCCCC3)cc2OC1`, the growth is 101% in experiment [1]; 29.5% in experiment [2]; 40.9% in experiment [3]; 68.8% in [4]; 53.1% in experiment [5]; 51.1% in experiment [6]. Moreover, the growth in [7] is 74.9%; in experiment [8], 70.1%; in experiment [9] it was 50.2%; in experiment [10], 87.9%; in experiment [11] it was 91.5%; in experiment [12] it was 62%. Moreover, the growth is 64.8% in experiment [13]; 75.5% in [14]; 82.3% in [15]; 79.1% in [16]; 93.7% in [17]; 82.4% in experiment [18]. In addition, the growth in experiment [19] was 68.2%; in experiment [20], 54.2%.
`COc1ccc(/C=C/C(=O)c2cc3c(N)c(C(=O)Nc4ccccc4Cl)sc3nc2C)cc1`: the growth in [1] is 54.2%; in experiment [2] it was 39.2%; in [3], -6.43% (active); in experiment [4], 44.7%; in [5], 31.7%; in experiment [6], 59.2%. Also, the growth in experiment [7] is -56.1% (active); in [8], -1.92% (active); in experiment [9], 48.2%; in [10] it was 42%; in experiment [11] it was 30.6%; in experiment [12], 66.8%. Besides, the growth in [13] is 53.8%; in [14], -10.2% (active); in experiment [15], 20.4%; in [16] it was 10.2%; in experiment [17] it was 31.9%; in experiment [18] it was 30.9%. Besides, the growth in experiment [19] is 58.9%; in experiment [20], 36.2%.
Take `NCCOCCOc1ccccc1`: the growth in experiment [1] is 104%; in experiment [2], 97.6%; in [3] it was 106%; in experiment [4] it was 106%; in experiment [5] it was 96.1%; in [6], 90.5%. Also, the growth in [7] is 114%; in experiment [8] it was 102%; in experiment [9] it was 102%; in experiment [10], 107%; in experiment [11], 101%; in experiment [12], 106%. Moreover, the growth was 103% in experiment [13]; 86.8% in experiment [14]; 90.9% in experiment [15]; 106% in experiment [16]; 88.3% in experiment [17]; 97.3% in experiment [18]. Besides, the figures for the growth in experiment [19] and in experiment [20] were 91.9% and 101%, respectively.
`CN1CCN(C(=O)OCc2nc3c(N4CCOCC4)nc(Cl)nc3n2C)CC1`: the growth is -55.4% (active) in [1]; -67.7% (active) in [2]; -21.7% (active) in experiment [3]; 57.9% in [4]; -14.1% (active) in [5]; -16.9% (active) in [6]. Besides, the growth in experiment [7] is -12.8% (active); in experiment [8], -78% (active); in experiment [9], -96.2% (active); in experiment [10], -95.5% (active); in [11], -57.4% (active); in experiment [12], -43.6% (active). For the same compound, the growth in [13] is -75.1% (active); in experiment [14], -100% (active); in experiment [15] it was -78% (active); in experiment [16], -94.5% (active); in experiment [17], -75.2% (active); in [18], -15.5% (active). Also, the growth in [19] was -6.96% (active); in experiment [20] it was -24.8% (active).
As to `CN1CCN(c2ccc(/C=C/C(=O)c3ccc(O)cc3)cc2)CC1`, the growth is 91.1% in [1]; 100% in experiment [2]; 85.6% in experiment [3]; 99.6% in experiment [4]; 86.7% in experiment [5]; 93.1% in experiment [6]. Further, the growth is 94.1% in experiment [7]; 92.7% in [8]; 95.4% in [9]; 98.8% in experiment [10]; 102% in [11]; 83.7% in experiment [12]. Further, the growth in [13] is 94.1%; in experiment [14], 85.3%; in experiment [15] it was 122%; in experiment [16] it was 105%; in [17], 98.9%; in [18] it was 82.9%. Further, the growth was 102% in [19] and 95% in [20].
In the case of `C=C1C(=O)O[C@H]2[C@H]1CC/C(COC(=O)NCCCCNC(=O)OC/C1=C/CC[C@@]3(C)O[C@H]3[C@H]3OC(=O)C(=C)[C@@H]3CC1)=C\CC[C@@]1(C)O[C@@H]21`, the growth was 81.6% in experiment [1]; 5.38% (active) in experiment [2]; 49.5% in [3]; 90.9% in experiment [4]; 73.6% in experiment [5]; 67.7% in experiment [6]. Also, the growth was 76.8% in experiment [7]; -20.8% (active) in experiment [8]; -22.5% (active) in experiment [9]; -10.1% (active) in experiment [10]; 36.4% in experiment [11]; 89% in experiment [12]. Moreover, the growth is 19.6% in experiment [13]; 79.8% in experiment [14]; 20.1% in experiment [15]; 57.5% in experiment [16]; 76.8% in [17]; 95.1% in experiment [18]. Besides, the growth was -33.6% (active) in experiment [19] and -14.8% (active) in experiment [20].
Consider `O=C(CCCCCCCCC(=O)N/N=C\c1ccccc1O)N/N=C\c1ccccc1O`, for which the growth in [1] is 22.1%; in [2], 68.4%; in experiment [3], 37.5%; in experiment [4], 24.1%; in experiment [5], 15.2%; in [6], 31.5%. Moreover, the growth in experiment [7] was -59.8% (active); in experiment [8] it was -7.2% (active); in experiment [9] it was 10.8%; in experiment [10] it was 35.6%; in experiment [11], 32%; in experiment [12], 26.3%. Moreover, the growth in experiment [13] is 21.6%; in experiment [14] it was 13.2%; in experiment [15], 46.4%; in experiment [16], 14.7%; in experiment [17] it was 9.16% (active); in [18], 46.5%. Also, the growth in experiment [19] is 10.8%; in [20], 15%.
Consider `COc1ccc2c(c1)oc1c(C)c3c(c(C)c12)C(=O)N(Nc1ccccc1)C3=O`, for which the growth is 105% in experiment [1]; 106% in experiment [2]; 94.5% in experiment [3]; 99% in [4]; 108% in experiment [5]; 109% in experiment [6]. In addition, the growth is 100% in [7]; 98.5% in [8]; 100% in [9]; 95.3% in experiment [10]; 99% in experiment [11]; 108% in experiment [12]. Also, the growth was 97% in experiment [13]; 84% in [14]; 114% in experiment [15]; 99.4% in [16]; 91.5% in [17]; 117% in [18]. Besides, the growth in [19] was 111%; in [20], 99.8%.
In the case of `CCOC(=O)n1cc(-c2nonc2-c2cn(C)c3ccc(OC)cc23)c2cc(F)ccc21`, the growth in experiment [1] is 69.2%; in experiment [2], 71.1%; in experiment [3], 70.2%; in [4], 76.1%; in experiment [5] it was 83.1%; in experiment [6] it was 65%. Also, the growth is 92% in experiment [7]; 52.6% in experiment [8]; 72.2% in experiment [9]; 99.6% in experiment [10]; 99.8% in experiment [11]; 73.3% in experiment [12]. The growth in experiment [13] is 77.5%; in experiment [14], 52.1%; in experiment [15] it was 94.2%; in experiment [16], 60.2%; in experiment [17], 52.2%; in experiment [18] it was 67.5%. For the same compound, the growth was 80.9% in experiment [19] and 80.3% in experiment [20].
`CCCCCCCCn1ccc2cc(NC(=O)CN3CCN(c4nc(C)cc(N5CCCCC5)n4)CC3)ccc21`: the growth in [1] is 73.2%; in [2], 57.4%; in experiment [3], 87.6%; in experiment [4] it was 94.3%; in experiment [5], 80.4%; in experiment [6] it was 71.8%. For the same compound, the growth in experiment [7] is 82.1%; in [8], 81.2%; in [9], 103%; in experiment [10] it was 94.6%; in [11], 114%; in [12], 79.4%. Further, the growth in experiment [13] was 91.9%; in experiment [14], 58.4%; in experiment [15], 98.5%; in [16] it was 91.7%; in [17], 86.8%; in experiment [18] it was 104%. The growth in experiment [19] was -43.6% (active); in experiment [20], 0.667% (active).
Regarding `O=C1CCc2c(sc3[nH]c(=S)n(Cc4ccc(Cl)cc4)c(=O)c23)C1`, the growth was -13.5% (active) in experiment [1]; 14.5% in [2]; 3.19% (active) in experiment [3]; 19.8% in experiment [4]; 5.03% (active) in experiment [5]; 3.57% (active) in [6]. Besides, the growth in [7] was -81.1% (active); in experiment [8], 0.777% (active); in experiment [9] it was 2.41% (active); in experiment [10], 19.6%; in experiment [11] it was -20.9% (active); in experiment [12], -2.48% (active). For the same compound, the growth in [13] is 5.94% (active); in experiment [14], -6.54% (active); in [15], 15.3%; in [16] it was 6.08% (active); in [17], 3.79% (active); in experiment [18], -2.71% (active). For the same compound, the growth in experiment [19] is -9.46% (active); in [20], 18%.
As to `CCOc1ccc(C(=O)Cc2ccccc2)cc1`, the growth in [1] is 98.2% and 110%; in experiment [2], 104% and 111%; in experiment [3], 101% and 113%; in experiment [4], 101% and 102%; in [5], 108% and 101%; in [6] it was 102% and 110%. The growth is 106% and 98.5% in experiment [7]; 98.2% and 106% in experiment [8]; 102% and 106% in experiment [9]; 115% and 109% in experiment [10]; 103% and 118% in experiment [11]; 98.5% and 101% in [12]. Further, the growth was 103% and 105% in experiment [13]; 91.3% and 107% in experiment [14]; 85.1% and 92.3% in experiment [15]; 107% and 115% in [16]; 103% and 99.6% in experiment [17]; 79.6% and 87.5% in experiment [18]. Also, the growth is 97.6% in experiment [19]; 94.4% and 99.2% in experiment [20].
Regarding `Cc1nc2sc(C(=O)Nc3cccc4ccccc34)c(N)c2cc1C(=O)/C=C/c1ccccc1`, the growth in [1] is -63.3% (active); in experiment [2] it was -47.9% (active); in experiment [3], 8.27% (active); in [4], -27.1% (active); in [5] it was -67.3% (active); in experiment [6] it was -8.41% (active). Also, the growth in experiment [7] is -17.8% (active); in experiment [8] it was 7.54% (active); in experiment [9], -73.1% (active); in experiment [10], 23.6%; in [11] it was 27%; in experiment [12], 41.1%. In addition, the growth in experiment [13] was -44.3% (active); in experiment [14], -82.6% (active); in [15], 4.36% (active); in experiment [16], 5.45% (active); in [17], -60.6% (active); in experiment [18], -5.08% (active). The growth in experiment [19] is 5.51% (active); in experiment [20], 18.4%.
